# Screening results deposited in PubChem BioAssay by Broad Institute.
# GSIS activator – GLuc luminescence reporter in INS-1E cells, primary screen for activators of glucose-dependent secretion of insulin. INS-1E GLuc reporter insulin secretion, 2-3 h. activation, % at 16.6 µM. 370,000 compounds, 0.61% hits;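 active = lowest replicate activation of at least 40%, so every replicate reaches that level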;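 note: 0% = median of neutral control wells and 100% = median of IBMX positive control wells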
# Statin myotox sup – suppressors of statin myotoxicity in C2C12 myotubes, primary screen, cell-based, single point, plate reader; 330,000 compounds, 0.78% hits; rescue of ATP level, % at 7.49 µM; C2C12 myotubes + simvastatin, ATP luminescence, 48 h; scaled: DMSO 0, geranylgeraniol control 100;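 active = mean ATP rescue above about 67%, or every replicate alone reaching that limit, limit read from the data, passing the limit was not always enough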;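 note: myotubes were challenged with 10 µM simvastatin during compound exposure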
# EWS-Fli inh – EWS/Fli-driven NR0B1 reporter inhibitors, primary screen, A673 cells, NR0B1 luciferase, luminescence, MLPCN library; viability-normalised; AID 651661, 2012; 350,000 compounds, 0.67% hits; inhibition, % at 12.6 µM;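 active = mean inhibition of at least 50% after viability correction, with every replicate also passing that limit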;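 note: firefly luciferase signal divided by Alamar Blue viability fluorescence both relative to DMSO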
# HIV Env fusion – inhibitors of HIV-1 Env-driven cell-cell fusion, primary screen, HeLa-JRFL effector, CEM21 target cells, luciferase; inhibition, % at 12.3 µM; 360,000 compounds, 1.1% hits;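 active = mean replicate inhibition score of at least 50 and every replicate individually at or above 50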;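 note: 0% = plate neutral controls and 100% = maraviroc near 300 nM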
# PAX8 reporter – inhibitors of PAX8-driven TPO luciferase reporter, primary screen, RMG-I cells, single concentration; SteadyGlo, 24 h; inhibition, % at 12.6 µM; 360,000 compounds, 1.2% hits; AID 652154, 2013;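 active = mean replicate inhibition at least 60% with every replicate also reaching 60%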;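 note: luciferase light reporting Pax8 driven TPO promoter activity; plate controls were median of neutral control wells for no effect and mitoxantrone controls for full effect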
# miR122 inh – miR-122 Renilla sensor signal increase in Huh7, primary screen, miR-122 inhibitor project, cell-based, single point, plate reader; Huh7 miR-122 Renilla luciferase sensor, 48 h; neutral wells = 0, positive control = 100; activation (reporter increase), % at 12.5 µM; 340,000 compounds, 0.3% hits; AID 602342, 2012;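 active = mean replicate activation score at least 90 and every replicate individually at or above 90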;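 note: higher luciferase means less miR-122 activity so hits act as miR-122 inhibitors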
# * = called active by the depositor; ? = inconclusive; . = not tested or not shown; [ ] = another dose, or the depositor's remark. Most compounds without a hit are left out; they make up all but 3.1% or so of the library.
SMILES,GSIS activator,Statin myotox sup,EWS-Fli inh,HIV Env fusion,PAX8 reporter,miR122 inh
Cn1c(NCCCN2CCOCC2)nc2c1c(=O)n(Cc1ccc(Cl)cc1Cl)c(=O)n2C,.,-1.4,.,62.7*,.,-7.6
O=C(N/N=C\c1c(O)ccc2ccccc12)c1ccc(Cn2cccn2)o1,21.9,.,.,?,67.3*,63.7
C[C@H]1CN([C@@H](C)CO)C(=O)Cc2cc(NC(=O)Nc3ccc(F)cc3)ccc2O[C@H]1CN(C)C(=O)Nc1ccccc1,-6.0,-2.9,-5.2,.,13.7,4.1[16.7 µM]
Cn1cnc([N+](=O)[O-])c1Oc1cccc2ccccc12,6.1,.,.,9.1,14.7,.
Oc1[nH]c2ccccc2c1N=NC(=S)N1CCOCC1,.,20.3,.,.,.,8.9
COc1ccc(COc2cc(-c3cccc(OC)c3)nc3ccc(NC(=O)c4ccc(C)cc4)cc23)cc1,6.3,-14.8,49.8,3.4,80.1*,.
CCOC(=O)[C@]12Cc3c(cc(OC)c(OC)c3OC)[C@H]1N(C1CCCCC1)C(=O)c1cc(OC)ccc12,178.0*,.,21.7,1.7,41.2,.
CC[C@]1(C(=O)OC)[C@H]2C(=O)N(Cc3ccccc3)C(=O)[C@H]2[C@H]2CN=C(SCc3ccc(C(=O)OC)cc3)N21,-15.0,10.2,-1.8,32.3,-2.2,2.8
CC(C(=O)NCc1ccccc1)N1C(=O)CN(C)C(=O)c2ccccc21 (configuration not stated),.,89.2*,.,.,.,-6.4
O=C(Cn1cc(C(F)(F)F)ccc1=O)Nc1ccc2c(c1)OCO2,.,2.8,-0.4,24.0,95.4*,-7.6
O=C(/C=C/c1ccccc1)NC(NC(=S)Nc1ccc(Cl)cc1)C(Cl)(Cl)Cl (configuration not stated),.,.,.,61.3*,.,9.6
COc1cc(/C(C)=N\NC(=O)CSc2nc3ccccc3n2C)ccc1O,41.7*,-3.7,-18.0,0.6,-2.5,-2.2
CCOC(=O)N1CCN(C(=O)c2cc(-n3cnnc3)ccc2Cl)CC1,14.9,94.9*,.,.,.,0.7
Cc1ccc(S(=O)(=O)N(C)C[C@H]2Oc3ccc(NC(=O)Nc4ccc(F)cc4)cc3C(=O)N([C@@H](C)CO)C[C@@H]2C)cc1,3.1,-28.0,17.4,.,7.8,-6.9[16.7 µM]
N#Cc1cnn(Cc2ccccc2)c1N,.,112.1*,.,.,.,0.8
Cc1ccc(NC(=O)C2CCCN(S(=O)(=O)c3cccs3)C2)cc1 (configuration not stated),.,77.6*,.,.,.,0.9
CC(NC(=O)C1CCCN1S(=O)(=O)c1ccc2c(c1)n(C)c(=O)c(=O)n2C)c1ccccc1 (configuration not stated),54.0*,9.3,-1.6,3.6,15.3,-2.5
C[C@H](NC(=O)C[C@@H]1C[C@H]2c3cc(NC(=O)C4CCC4)ccc3O[C@H]2[C@@H](CO)O1)c1ccccc1,-3.0,1.0,5.0,.,0.6,-3.0[16.7 µM]
N#CC1C=Cc2ccccc2N1C(=O)c1ccccc1 (configuration not stated),15.6,.,8.6,-2.9,37.2,12.5
CCc1ccccc1NC(=O)C(CC)Sc1nc2cc3c(cc2c(=O)n1Cc1ccco1)OCO3 (configuration not stated),.,45.3,.,-23.0,.,11.1
Cc1cc(C(=O)COC(=O)C2=NNC(=O)CC2)c(C)n1-c1ccccc1,-13.8,140.8*,4.8,.,.,-4.9
CC(C)CCC(O)(CCC(C)C)C(=O)NN1CCCCC1,49.3*,-0.7,.,-6.2,4.0,-20.9
CCCCOc1ccc(C(=O)C(CN2CCOCC2)c2ccccc2)cc1 (configuration not stated),.,.,.,.,.,2.4
Cc1cccc(Nc2nc(C)cc(C)c2C#N)c1,-4.2,9.1,14.8,2.4,22.4,3.4
COc1ccc(NC(=S)NC(NC(=O)/C=C/c2ccccc2)C(Cl)(Cl)Cl)cc1 (configuration not stated),21.4,49.2,.,-13.6,.,-9.3
SMILES,GSIS activator,Statin myotox sup,EWS-Fli inh,HIV Env fusion,PAX8 reporter,miR122 inh
O=C(C[C@@H]1C[C@@H]2c3cc(NC(=O)C4CCOCC4)ccc3O[C@@H]2[C@H](CO)O1)NCc1ccc2c(c1)OCO2,5.1,1.3,-2.7,-0.1[16.7 µM],0.5,0.1[16.7 µM]
CCCCCCn1c(C(C)O)nc2ccccc21 (configuration not stated),10.3,110.9*,.,.,.,-0.4
CO[C@H]1CN(C)C(=O)c2ccc(NC(=O)c3ccc(F)cc3)cc2OC[C@H](C)N(C(=O)CC2CC2)C[C@H]1C,-23.7,-10.1,1.8,-4.6[16.7 µM],.,.
CN1C(=O)c2cc(NC(=O)Cc3ccccc3)ccc2OC[C@@H]2O[C@@H](CC(=O)NCc3ccc(Cl)cc3)CC[C@@H]21,-20.5,26.9,2.5,17.2[16.7 µM],35.9,233.3*[16.7 µM]
Cc1nc(SCc2ccccc2C#N)n[nH]1,0.5,1.3,-4.7,3.8,0.5,-13.3
C#CCN(C[C@@H]1[C@@H](OC(=O)NCc2ccc(OC)c(OC)c2)[C@@H](OC(=O)NCc2ccc(OC)c(OC)c2)Cn2c(=O)ccc(=O)n21)S(=O)(=O)c1ccc(C)cc1,-4.9,-28.1,26.6,?,112.8*,-13.3
CCOC(=O)c1c(NC(=O)CSc2nnc(CNc3ccc(Cl)cc3)o2)sc(C)c1C,.,6.0,.,64.9*,.,-0.7
CC(=O)N1CCOc2ccc(S(=O)(=O)Nc3cccc(C)c3)cc21,6.9,5.7,.,-0.5,0.6,130.2*
COc1ccc2c3c(n(C)c2c1)[C@H](CO)N(Cc1ccccc1F)CC31CN(C(=O)C2CC2)C1,-11.2,.,-0.7,.,-0.1,.
Cc1nn(-c2ccccc2)c(Cl)c1C(=O)Nc1nnc(C2CCCCC2)s1,.,.,.,-46.0,-1.3,4.4
COc1ccc(-c2ccc3c(c2)S(=O)(=O)c2cccc(C(=O)NCc4ccccc4Cl)c2C3=O)cc1OC,-2.7,-4.2,-1.7,32.7,-14.9,1.3
Cc1nc2ncnn2c(N2CCN(C(c3ccccc3)c3ccccc3)CC2)c1C,.,79.1*,.,-75.5,.,-3.9
COc1ccc(S(=O)(=O)N[C@H]2CC[C@@H](CCNC(=O)CN3CCOCC3)O[C@H]2CO)cc1,2.7,1.7,2.5,-11.9[16.7 µM],-23.3,.
CN1C(=O)CC(N2CCN(c3ccccc3)CC2)C1=O (configuration not stated),.,137.9*,.,-2.6,14.1,-2.7
O=C(Oc1ccc(/C=N/NC(=O)c2ccccn2)cc1)c1ccc(Br)cc1,.,9.8,-41.0,-21.9,.,.
CS(=O)(=O)c1ccc(C(=O)NCCN2C(=O)S/C(=C\c3cccnc3)C2=O)cc1[N+](=O)[O-],29.1,.,63.9*,-26.1,30.4,.
COc1ccc(C2=NS(=O)(=O)N(C)C(C(=O)NCc3cccs3)=C2)cc1OC,18.5,8.0,0.0,-20.9,-2.0,-0.8
Cc1csc(N=Nc2ccc(N(C)C)cc2)[n+]1[O-],-27.4,.,-13.7,26.6,68.1*,.
